Measurements: PMC7862700, “An all-to-all approach to the identification of sequence-specific readers for epigenetic DNA modifications on cytosine”

Tests used:
Experiment in all cases: DAPPL (digital affinity profiling via proximity ligation, sequencing); 10 mM Tris-HCl pH 7.5, 50 mM NaCl, 1 mM DTT, 4% glycerol, room temperature, 30 min; GST-TFs on glutathione beads, 16-mer random dsDNA library, 0.1% formaldehyde crosslink after washing; high values mean tight binding
FLI1 = target: T1, FLI1 (Homo sapiens, UniProt Q01543 1-452); conditions: protein: recombinant; tags: N-terminal GST; dsDNA, one strand shown
T1 sequence: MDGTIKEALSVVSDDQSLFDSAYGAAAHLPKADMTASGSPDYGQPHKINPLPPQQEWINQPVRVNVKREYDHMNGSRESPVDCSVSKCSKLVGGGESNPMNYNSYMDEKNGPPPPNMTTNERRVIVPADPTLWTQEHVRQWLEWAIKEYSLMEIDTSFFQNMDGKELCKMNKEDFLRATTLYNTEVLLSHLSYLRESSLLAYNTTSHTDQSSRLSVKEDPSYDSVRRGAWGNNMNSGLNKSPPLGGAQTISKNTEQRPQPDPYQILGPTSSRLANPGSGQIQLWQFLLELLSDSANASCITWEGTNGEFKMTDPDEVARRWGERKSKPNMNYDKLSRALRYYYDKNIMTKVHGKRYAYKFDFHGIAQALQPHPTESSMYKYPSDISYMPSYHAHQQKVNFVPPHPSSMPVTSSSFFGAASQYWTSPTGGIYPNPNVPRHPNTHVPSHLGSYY
How it was run: (§1)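 Binding signal is given per hexamer as its read frequency for a factor divided by its frequency in the tag-only sample. GST-fused human transcription factors were expressed in yeast, captured on glutathione beads, barcoded with DNA and pooled with that sample, then incubated with 200 nmole of a 16-mer random double-stranded DNA library in Tris/NaCl/DTT/glycerol buffer for 30 min at room temperature. The pools were then washed, crosslinked, proximity-ligated, amplified by PCR and sequenced on an Illumina NextSeq500.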

ELK1 = target: T2, ELK1 (Homo sapiens, UniProt P19419 1-428); conditions: protein: recombinant; tags: N-terminal GST; dsDNA, one strand shown
T2 sequence: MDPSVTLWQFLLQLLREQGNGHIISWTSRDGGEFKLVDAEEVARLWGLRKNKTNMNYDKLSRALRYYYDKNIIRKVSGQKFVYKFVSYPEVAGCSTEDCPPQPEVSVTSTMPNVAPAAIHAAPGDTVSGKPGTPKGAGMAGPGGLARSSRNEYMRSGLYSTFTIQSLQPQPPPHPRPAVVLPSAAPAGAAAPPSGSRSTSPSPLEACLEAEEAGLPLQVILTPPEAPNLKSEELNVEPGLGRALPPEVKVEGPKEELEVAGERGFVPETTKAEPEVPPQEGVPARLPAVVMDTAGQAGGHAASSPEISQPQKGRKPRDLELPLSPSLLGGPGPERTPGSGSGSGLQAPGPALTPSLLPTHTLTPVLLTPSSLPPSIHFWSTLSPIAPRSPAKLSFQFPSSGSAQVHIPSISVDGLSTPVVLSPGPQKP
How it was run: as §1

GABPA = target: T3, GABPA (Homo sapiens, UniProt Q06546 1-454); conditions: protein: recombinant; tags: N-terminal GST; dsDNA, one strand shown
T3 sequence: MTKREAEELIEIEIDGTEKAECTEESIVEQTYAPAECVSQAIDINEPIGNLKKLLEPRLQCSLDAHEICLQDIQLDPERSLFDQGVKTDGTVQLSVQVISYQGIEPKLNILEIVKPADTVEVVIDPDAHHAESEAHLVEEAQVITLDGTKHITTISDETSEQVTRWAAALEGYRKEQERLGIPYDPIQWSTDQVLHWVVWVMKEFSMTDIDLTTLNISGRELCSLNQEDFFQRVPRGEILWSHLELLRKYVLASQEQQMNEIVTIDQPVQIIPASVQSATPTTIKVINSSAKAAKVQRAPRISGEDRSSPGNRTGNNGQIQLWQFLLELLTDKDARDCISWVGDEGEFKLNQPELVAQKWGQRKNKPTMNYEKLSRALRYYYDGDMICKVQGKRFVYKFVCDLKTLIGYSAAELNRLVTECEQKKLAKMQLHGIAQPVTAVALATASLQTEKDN
How it was run: as §1

ERG = target: T4, ERG (Homo sapiens, UniProt P11308 1-479); conditions: protein: recombinant; tags: N-terminal GST; dsDNA, one strand shown
T4 sequence: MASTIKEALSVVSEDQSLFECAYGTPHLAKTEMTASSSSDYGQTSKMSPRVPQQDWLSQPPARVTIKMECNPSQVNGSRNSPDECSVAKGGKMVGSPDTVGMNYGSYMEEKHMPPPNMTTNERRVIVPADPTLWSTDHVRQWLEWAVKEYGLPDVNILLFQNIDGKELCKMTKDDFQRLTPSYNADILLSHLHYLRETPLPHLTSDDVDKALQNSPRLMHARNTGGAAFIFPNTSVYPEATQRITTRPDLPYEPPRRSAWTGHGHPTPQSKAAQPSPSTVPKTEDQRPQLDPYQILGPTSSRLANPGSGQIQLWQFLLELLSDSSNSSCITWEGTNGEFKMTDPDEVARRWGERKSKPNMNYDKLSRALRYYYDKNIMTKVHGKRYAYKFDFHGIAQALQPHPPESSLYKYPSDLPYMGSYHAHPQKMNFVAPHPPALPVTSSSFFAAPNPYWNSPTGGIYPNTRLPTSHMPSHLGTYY
How it was run: as §1

ELF1 = ELF1 (Homo sapiens, UniProt P32519 1-619); conditions: protein: recombinant; tags: N-terminal GST; dsDNA, one strand shown
ELF1, sequence (P32519 whole entry): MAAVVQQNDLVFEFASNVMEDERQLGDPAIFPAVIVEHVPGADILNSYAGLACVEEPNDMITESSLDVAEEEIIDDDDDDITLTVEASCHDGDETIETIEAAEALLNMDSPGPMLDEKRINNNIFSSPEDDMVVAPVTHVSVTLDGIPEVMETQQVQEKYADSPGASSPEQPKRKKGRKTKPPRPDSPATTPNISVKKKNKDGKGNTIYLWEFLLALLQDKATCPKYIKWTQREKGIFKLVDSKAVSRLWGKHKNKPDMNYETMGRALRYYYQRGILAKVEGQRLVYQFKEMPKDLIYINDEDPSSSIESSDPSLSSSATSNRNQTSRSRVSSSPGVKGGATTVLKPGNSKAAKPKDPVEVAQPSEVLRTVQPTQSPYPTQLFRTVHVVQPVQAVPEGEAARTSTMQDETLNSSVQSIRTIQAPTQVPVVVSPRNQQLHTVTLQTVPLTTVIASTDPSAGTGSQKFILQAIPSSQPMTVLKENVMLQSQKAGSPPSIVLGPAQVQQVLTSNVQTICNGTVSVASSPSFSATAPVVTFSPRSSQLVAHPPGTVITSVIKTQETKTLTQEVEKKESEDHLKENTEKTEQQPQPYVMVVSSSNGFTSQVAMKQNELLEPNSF
How it was run: as §1

EHF = target: T5, EHF (Homo sapiens, UniProt Q9NZC4 1-300); conditions: protein: recombinant; tags: N-terminal GST; dsDNA, one strand shown
T5 sequence: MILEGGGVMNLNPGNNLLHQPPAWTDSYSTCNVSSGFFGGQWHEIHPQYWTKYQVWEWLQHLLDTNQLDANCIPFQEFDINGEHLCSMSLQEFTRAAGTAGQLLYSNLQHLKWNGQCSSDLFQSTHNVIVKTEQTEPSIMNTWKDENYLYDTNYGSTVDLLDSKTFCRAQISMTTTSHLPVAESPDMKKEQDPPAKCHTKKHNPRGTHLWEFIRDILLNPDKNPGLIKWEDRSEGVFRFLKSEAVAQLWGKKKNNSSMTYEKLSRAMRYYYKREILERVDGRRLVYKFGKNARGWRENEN
How it was run: as §1

SPI1 = SPI1 (Homo sapiens, UniProt P17947 1-270); conditions: protein: recombinant; tags: N-terminal GST; dsDNA, one strand shown
How it was run: as §1

SPIB = SPIB (Homo sapiens, UniProt Q01892 1-262); conditions: protein: recombinant; tags: N-terminal GST; dsDNA, one strand shown
SPIB, sequence (Q01892 whole entry): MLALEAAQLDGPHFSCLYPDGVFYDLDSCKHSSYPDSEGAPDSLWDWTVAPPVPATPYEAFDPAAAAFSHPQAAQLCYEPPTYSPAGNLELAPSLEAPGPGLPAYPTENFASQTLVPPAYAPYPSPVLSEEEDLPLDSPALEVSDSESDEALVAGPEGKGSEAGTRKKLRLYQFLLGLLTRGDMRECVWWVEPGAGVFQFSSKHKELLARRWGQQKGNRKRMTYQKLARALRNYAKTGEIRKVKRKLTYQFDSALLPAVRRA
How it was run: as §1

ELK3 = target: T6, ELK3 (Homo sapiens, UniProt P41970 1-407); conditions: protein: recombinant; tags: N-terminal GST; dsDNA, one strand shown
T6 sequence: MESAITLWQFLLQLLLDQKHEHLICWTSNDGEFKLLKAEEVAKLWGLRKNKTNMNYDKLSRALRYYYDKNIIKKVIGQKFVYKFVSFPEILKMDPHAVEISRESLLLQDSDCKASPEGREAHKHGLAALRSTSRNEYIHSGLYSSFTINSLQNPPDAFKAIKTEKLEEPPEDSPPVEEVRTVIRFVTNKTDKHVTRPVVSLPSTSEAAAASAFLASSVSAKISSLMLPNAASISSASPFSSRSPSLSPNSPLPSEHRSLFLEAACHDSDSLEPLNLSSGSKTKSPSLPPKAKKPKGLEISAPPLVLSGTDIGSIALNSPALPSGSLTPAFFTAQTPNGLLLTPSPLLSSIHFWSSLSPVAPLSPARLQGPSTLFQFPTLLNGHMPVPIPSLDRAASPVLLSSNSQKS
How it was run: as §1

FEV = target: T7, FEV (Homo sapiens, UniProt Q99581 1-238); conditions: protein: recombinant; tags: N-terminal GST; dsDNA, one strand shown
T7 sequence: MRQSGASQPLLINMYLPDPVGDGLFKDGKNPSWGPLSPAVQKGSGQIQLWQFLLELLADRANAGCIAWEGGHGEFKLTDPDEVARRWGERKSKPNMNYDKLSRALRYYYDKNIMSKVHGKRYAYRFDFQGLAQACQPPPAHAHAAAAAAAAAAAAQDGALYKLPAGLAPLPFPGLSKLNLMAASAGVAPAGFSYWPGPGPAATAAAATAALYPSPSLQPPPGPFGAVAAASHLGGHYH
How it was run: as §1

ETV5 = ETV5 (Homo sapiens, UniProt P41161 1-510); conditions: protein: recombinant; tags: N-terminal GST; dsDNA, one strand shown
ETV5, sequence (P41161 whole entry): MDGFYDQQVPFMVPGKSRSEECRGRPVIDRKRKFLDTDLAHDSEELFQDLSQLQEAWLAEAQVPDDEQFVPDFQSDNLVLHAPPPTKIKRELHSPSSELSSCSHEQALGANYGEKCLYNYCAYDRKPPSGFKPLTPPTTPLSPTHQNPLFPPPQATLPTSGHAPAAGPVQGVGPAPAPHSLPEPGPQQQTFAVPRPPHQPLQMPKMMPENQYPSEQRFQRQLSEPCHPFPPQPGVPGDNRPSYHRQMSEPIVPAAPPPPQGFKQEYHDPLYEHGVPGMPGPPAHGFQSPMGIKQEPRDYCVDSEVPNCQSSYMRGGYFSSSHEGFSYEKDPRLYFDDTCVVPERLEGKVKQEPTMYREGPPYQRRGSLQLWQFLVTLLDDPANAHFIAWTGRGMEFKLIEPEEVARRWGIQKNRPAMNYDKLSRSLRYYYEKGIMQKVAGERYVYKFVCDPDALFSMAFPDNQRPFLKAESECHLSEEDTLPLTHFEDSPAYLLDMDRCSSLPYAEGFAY
How it was run: as §1

HSF1 = HSF1 (Homo sapiens, UniProt Q00613 1-529); conditions: protein: recombinant; tags: N-terminal GST; chain copies: 3; dsDNA, one strand shown
HSF1, sequence (Q00613 whole entry): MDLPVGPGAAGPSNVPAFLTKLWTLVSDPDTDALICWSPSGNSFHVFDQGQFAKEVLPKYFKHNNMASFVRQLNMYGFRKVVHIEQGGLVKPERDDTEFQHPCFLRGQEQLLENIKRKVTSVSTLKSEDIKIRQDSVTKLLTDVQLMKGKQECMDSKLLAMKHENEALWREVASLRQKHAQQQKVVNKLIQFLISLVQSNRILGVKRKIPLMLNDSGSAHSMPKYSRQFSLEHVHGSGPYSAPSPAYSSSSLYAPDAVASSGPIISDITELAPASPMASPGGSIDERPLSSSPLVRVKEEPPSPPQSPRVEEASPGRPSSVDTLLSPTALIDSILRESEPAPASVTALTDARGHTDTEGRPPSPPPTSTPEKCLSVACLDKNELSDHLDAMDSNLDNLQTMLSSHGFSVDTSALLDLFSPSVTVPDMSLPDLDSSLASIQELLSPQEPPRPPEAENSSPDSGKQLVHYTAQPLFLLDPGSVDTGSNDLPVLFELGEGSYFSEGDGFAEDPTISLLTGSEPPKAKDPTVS
How it was run: as §1

SPIC = target: T8, SPIC (Homo sapiens, UniProt Q8N5J4 1-248); conditions: protein: recombinant; tags: N-terminal GST; dsDNA, one strand shown
T8 sequence: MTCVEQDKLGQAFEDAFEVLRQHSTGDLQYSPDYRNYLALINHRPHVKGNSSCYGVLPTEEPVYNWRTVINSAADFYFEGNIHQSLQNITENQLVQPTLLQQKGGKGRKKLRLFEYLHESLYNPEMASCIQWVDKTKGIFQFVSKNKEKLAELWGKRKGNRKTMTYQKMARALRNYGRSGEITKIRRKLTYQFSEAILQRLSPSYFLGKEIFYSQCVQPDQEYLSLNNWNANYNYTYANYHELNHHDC
How it was run: as §1

ELF4 = ELF4 (Homo sapiens, UniProt Q99607 1-663); conditions: protein: recombinant; tags: N-terminal GST; dsDNA, one strand shown
ELF4, sequence (Q99607 whole entry): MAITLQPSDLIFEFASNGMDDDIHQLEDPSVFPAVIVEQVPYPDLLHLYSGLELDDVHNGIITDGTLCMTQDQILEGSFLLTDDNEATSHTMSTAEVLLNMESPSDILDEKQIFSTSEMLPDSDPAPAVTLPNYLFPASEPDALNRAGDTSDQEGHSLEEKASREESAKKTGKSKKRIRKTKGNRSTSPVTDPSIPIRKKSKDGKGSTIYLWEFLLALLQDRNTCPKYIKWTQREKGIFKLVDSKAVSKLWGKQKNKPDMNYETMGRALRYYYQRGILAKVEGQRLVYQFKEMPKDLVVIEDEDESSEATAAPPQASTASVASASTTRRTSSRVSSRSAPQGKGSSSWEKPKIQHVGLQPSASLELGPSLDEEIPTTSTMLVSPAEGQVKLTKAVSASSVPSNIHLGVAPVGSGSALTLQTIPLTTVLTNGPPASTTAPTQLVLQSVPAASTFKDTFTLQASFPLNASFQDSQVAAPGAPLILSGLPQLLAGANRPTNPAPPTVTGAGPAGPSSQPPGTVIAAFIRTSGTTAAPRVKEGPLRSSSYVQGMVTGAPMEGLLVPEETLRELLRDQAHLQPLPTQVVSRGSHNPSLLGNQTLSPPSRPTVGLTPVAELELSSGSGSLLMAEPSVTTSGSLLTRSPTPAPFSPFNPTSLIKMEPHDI
How it was run: as §1

ELK4 = target: T9, ELK4 (Homo sapiens, UniProt P28324-2 1-405); conditions: protein: recombinant; tags: N-terminal GST; dsDNA, one strand shown
T9 sequence: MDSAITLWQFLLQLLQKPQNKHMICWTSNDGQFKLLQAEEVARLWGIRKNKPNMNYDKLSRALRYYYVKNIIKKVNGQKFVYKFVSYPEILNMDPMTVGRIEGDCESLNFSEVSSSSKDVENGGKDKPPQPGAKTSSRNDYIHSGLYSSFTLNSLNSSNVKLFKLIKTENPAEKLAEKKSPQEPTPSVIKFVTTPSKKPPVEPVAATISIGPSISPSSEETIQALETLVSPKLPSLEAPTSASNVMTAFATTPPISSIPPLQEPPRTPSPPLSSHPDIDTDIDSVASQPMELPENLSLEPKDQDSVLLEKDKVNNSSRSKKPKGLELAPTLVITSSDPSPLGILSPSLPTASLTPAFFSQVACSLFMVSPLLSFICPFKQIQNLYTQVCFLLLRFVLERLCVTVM
How it was run: as §1

ETV2 = target: T10, ETV2 (Homo sapiens, UniProt O00321 1-342); conditions: protein: recombinant; tags: N-terminal GST; dsDNA, one strand shown
T10 sequence: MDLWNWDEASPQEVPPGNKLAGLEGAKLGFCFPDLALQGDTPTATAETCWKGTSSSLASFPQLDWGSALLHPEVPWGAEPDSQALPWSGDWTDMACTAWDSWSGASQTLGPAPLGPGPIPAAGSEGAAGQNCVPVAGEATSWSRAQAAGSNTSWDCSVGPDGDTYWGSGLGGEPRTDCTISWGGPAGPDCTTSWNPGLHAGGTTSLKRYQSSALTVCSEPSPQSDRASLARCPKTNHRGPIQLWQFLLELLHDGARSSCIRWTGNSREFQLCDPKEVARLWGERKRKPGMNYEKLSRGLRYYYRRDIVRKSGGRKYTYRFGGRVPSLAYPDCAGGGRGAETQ
How it was run: as §1

ELF3 = target: T11, ELF3 (Homo sapiens, UniProt P78545 1-371); conditions: protein: recombinant; tags: N-terminal GST; dsDNA, one strand shown
T11 sequence: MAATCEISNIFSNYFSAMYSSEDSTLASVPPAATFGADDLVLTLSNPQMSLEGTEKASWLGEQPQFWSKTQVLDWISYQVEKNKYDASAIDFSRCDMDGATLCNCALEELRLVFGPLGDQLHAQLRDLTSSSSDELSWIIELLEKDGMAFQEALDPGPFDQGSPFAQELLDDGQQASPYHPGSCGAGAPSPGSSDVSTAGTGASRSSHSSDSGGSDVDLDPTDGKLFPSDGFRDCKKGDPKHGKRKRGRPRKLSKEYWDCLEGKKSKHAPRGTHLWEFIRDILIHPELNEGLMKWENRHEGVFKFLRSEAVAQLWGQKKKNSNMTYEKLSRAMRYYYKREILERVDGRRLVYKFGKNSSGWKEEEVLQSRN
How it was run: as §1

CRX = CRX (Homo sapiens, UniProt O43186 1-299); conditions: protein: recombinant; tags: N-terminal GST; dsDNA, one strand shown
CRX, sequence (O43186 whole entry): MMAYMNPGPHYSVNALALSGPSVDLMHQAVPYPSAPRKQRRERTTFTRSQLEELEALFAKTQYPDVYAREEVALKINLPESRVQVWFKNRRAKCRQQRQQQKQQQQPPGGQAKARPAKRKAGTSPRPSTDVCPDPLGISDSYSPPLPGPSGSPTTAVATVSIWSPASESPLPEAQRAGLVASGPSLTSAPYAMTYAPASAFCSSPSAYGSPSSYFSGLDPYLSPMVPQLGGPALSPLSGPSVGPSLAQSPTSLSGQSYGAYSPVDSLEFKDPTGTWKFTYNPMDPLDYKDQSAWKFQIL
How it was run: as §1

ETV1 = ETV1 (Homo sapiens, UniProt P50549 1-477); conditions: protein: recombinant; tags: N-terminal GST; dsDNA, one strand shown
ETV1, sequence (P50549 whole entry): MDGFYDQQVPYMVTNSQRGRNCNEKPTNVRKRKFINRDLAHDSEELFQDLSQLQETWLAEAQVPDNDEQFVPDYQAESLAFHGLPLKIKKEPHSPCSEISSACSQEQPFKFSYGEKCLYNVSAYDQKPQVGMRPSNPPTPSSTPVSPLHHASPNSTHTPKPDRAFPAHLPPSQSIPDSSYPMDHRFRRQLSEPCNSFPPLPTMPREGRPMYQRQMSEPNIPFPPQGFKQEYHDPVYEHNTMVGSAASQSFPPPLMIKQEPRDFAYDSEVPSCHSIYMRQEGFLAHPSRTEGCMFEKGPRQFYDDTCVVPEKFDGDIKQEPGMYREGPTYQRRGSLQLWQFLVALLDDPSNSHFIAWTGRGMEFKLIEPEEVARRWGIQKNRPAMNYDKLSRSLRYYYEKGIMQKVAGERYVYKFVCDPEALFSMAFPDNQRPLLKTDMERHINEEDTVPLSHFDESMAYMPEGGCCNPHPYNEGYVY
How it was run: as §1

## GGCTCA
FLI1
  binding signal: 1.22 fold enrichment (6-mer frequency, TF over GST control)
ELK1
  binding signal: 1.38 fold enrichment (6-mer frequency, TF over GST control)
GABPA
  binding signal: 1.32 fold enrichment (6-mer frequency, TF over GST control)
ERG
  binding signal: 1.33 fold enrichment (6-mer frequency, TF over GST control)
ELF1
  binding signal: 1.34 fold enrichment (6-mer frequency, TF over GST control)
EHF
  binding signal: 1.23 fold enrichment (6-mer frequency, TF over GST control)
SPI1
  binding signal: 1.24 fold enrichment (6-mer frequency, TF over GST control)
SPIB
  binding signal: 1.24 fold enrichment (6-mer frequency, TF over GST control)
ELK3
  binding signal: 1.23 fold enrichment (6-mer frequency, TF over GST control)
FEV
  binding signal: 1.22 fold enrichment (6-mer frequency, TF over GST control)
ETV5
  binding signal: 1.22 fold enrichment (6-mer frequency, TF over GST control)
HSF1
  binding signal: 1.27 fold enrichment (6-mer frequency, TF over GST control)
SPIC
  binding signal: 1.28 fold enrichment (6-mer frequency, TF over GST control)
ELF4
  binding signal: 1.3 fold enrichment (6-mer frequency, TF over GST control)
ELK4
  binding signal: 1.15 fold enrichment (6-mer frequency, TF over GST control)
ETV2
  binding signal: 1.13 fold enrichment (6-mer frequency, TF over GST control)
ELF3
  binding signal: 1.28 fold enrichment (6-mer frequency, TF over GST control)
CRX
  binding signal: 1.53 fold enrichment (6-mer frequency, TF over GST control)
ETV1
  binding signal: 1.18 fold enrichment (6-mer frequency, TF over GST control)
